The record followed here is PubChem BioAssay AID1508600 (Functional Genomics Laboratory (NCATS/FGL), 2020).

The campaign covered roughly 53,000 sequences. About 3,700 (7%) were called active. Many of the other results were omitted from the sample, so actives are more common in it than they were. Unmarked numbers belong to inactive results.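 The calls were made as follows: active = gene knockdowns whose robust z-score for IL-1 alpha signal is at least 2 or at most -2, so actives lie on both sides; inactive = the rest.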

The experiment is described as follows: Components of the Cytosolic LPS Sensing Pathway: Gene Identification via Genome-wide siRNA Screen.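 Also: robust z of the log signal after scaling to non-targeting control siRNA wells of the plate.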 As to conditions: RAW264.7 macrophages, IL-1a HTRF, actives lie on both sides, screened at 100 nM (by protocol), cells primed 5 h with Pam3CSK4 first. The method in brief: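 IL-1a HTRF of supernatants after 24 hour LipidA transfection of Pam3CSK4-primed (5 hours) RAW264.7 cells, 48h post-siRNA transfection (100 nM). Scores: percent of plate negative-control median, then log-based robust z-score.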
For orientation: In TR-FRET formats the signal depends on donor and acceptor labels being close together.
Regarding GGCGGCACGUUCACCUAAATT against Rnps1, the z-score is 1.86.

As to GCCAAGAAUAGCAUUACUGTT against Abraxas1, the z-score is -2.45 (active).

Regarding GGCAACAGUACCAAAGACATT against Rps24, the z-score was 0.483.

On to GGCUCCUAGCUGUUUCAGUTT against Hormad1, for which the z-score was -1.62.

With GCACUUUGUAUAUCUUUCCTT against Btd, the z-score is 1.51.

As for GGGUUCUGGGAAGGUAUAUTT against Olfr705, the z-score is -2.54 (active).

In the case of GCUUCAUGGAUGCAAUUGATT against Adhfe1, the z-score is -0.659.

For the sequence GGAGUGUGAGGUCCUCUCUTT against Sdsl, the z-score is 1.85.

GGCUGGAGCCUCAAAUAUCTT against Rapsn: the z-score is -0.574.

Take GGUCUUGGAUGCAAACGAUTT against Pcdhga2: the z-score was 0.518.

Turning to GUACCUCUACUAUUCCUUUTT against Krtap5-2, the z-score was -0.13.

Consider GCGAGAUGGAAGGAUCUUGTT against Anapc13, for which the z-score was 5.28 (active).

Turning to GGCAGCCUGAACAUCAAUGTT against S100a13, the z-score was 1.47.

Take GCUAACACUGCGCUUGGAATT against 1700067K01Rik: the z-score was -1.39.

On to CCCUCUUAGGAGCUAGUGATT against Atp2b4, for which the z-score was -1.85.

GGACAACAGUGGAAGGCUCTT against Serpinb1a: the z-score was 0.841.

For GUAAGGUAUUCAGUGACCUTT against Olfml2a, the z-score is -2.23 (active).

Regarding GGCUUGAGACUUAAAACGGTT against Lztfl1, the z-score was 0.583.

For the sequence CCUGAAUGACCUAGGGCCUTT against Adam8, the z-score is 0.286.

Consider GGGAUUUCUUACCCUGUUUTT against Prr7, for which the z-score is -0.222.

As to GGUCAUUGGUUCCUCCCUUTT against C2cd4c, the z-score was 2.59 (active).

GGAUUUCAUUAUCCUGUUUTT against Zfp608: the z-score was -1.19.

Take GGACCUAAAGAUAAUAAGUTT against Pex3: the z-score was -0.481.

As for GCUGGUUAGACCCUUCCAATT against Hnf4g, the z-score was 3.56 (active).

GCAACAACCACCAAAUCUATT against Prol1: the z-score is -1.53.

As for GGAUCAUCUCUUUGGGCUGTT against Tmem37, the z-score was 0.127.

For the sequence CGCCAUAGUUGGUUUUGUUTT against Scamp4, the z-score is 1.2.

Take GGUUUGACUAACUUUCCUUTT against Fbxl15: the z-score was 0.198.

For GCUCUCUGAAAGAGUAUUGTT against Khdrbs2, the z-score is 0.963.

Turning to GGUUCCUUAAACAUUCAGATT against Tspan31, the z-score was 2.28 (active).

GGACAAUAUCAGAAAGAGUTT against Purg: the z-score is 1.13.

GGCCAAGAAGAGAAAAACATT against Ccne2: the z-score was -1.54.

With GGAAUGUAUCCAGGACUUCTT against Brd4, the z-score was -2.46 (active).

As to GGACAACAAAGGGAGAUUCTT against Kctd12b, the z-score was 1.43.

As to GCCCGAUUAAAAUAAAUUGTT against Arih2, the z-score was 0.636.

As to GGGAGUUUCAGACCAGUGUTT against Atp5g3, the z-score was -0.097.

Take GUCACUGAAUUUCUCCUCUTT against Olfr104-ps: the z-score is -2.28 (active).

As to CCUAUCAUGUUAAAAACAGTT against Grem2, the z-score was -1.13.

For the sequence GCAUGAAAAGGUAUUACUCTT against Exoc6, the z-score is 0.734.

As for CCCUGUAAAGAUCGAGAAGTT against Zfp296, the z-score was 0.241.

For GGCAGGAAAUUCAUUUUAATT against Zfy2, the z-score is -1.43.

Regarding GGAGUUUCUACGUGUAUGCTT against Tpra1, the z-score is -0.161.

Regarding GGCGGUUAGACAUUAUGGATT against Plac9a, the z-score is 1.25.

As to GGCACGAUGGUUCAUCCUUTT against Plek2, the z-score is -2.01 (active).

As for GCGUGUUAGGAAAAACUCUTT against Pars2, the z-score is 1.36.

Regarding GGGCAAAUAGUCAAUGACCTT against Ces1e, the z-score is 0.661.

CGAGGUGCUAAUCUGGCCUTT against Dctpp1: the z-score is 0.241.

Turning to GAAUCGGAGGACAAAAUACTT against Emx1, the z-score was 0.368.

As for GGGACGGAGAAAAGCUUUUTT against Olfr419, the z-score was 3.92 (active).

On to GCCUUCAGGACGAUUUAUUTT against Pla2g7, for which the z-score was 1.19.

With GCUGCACGUGAUCAUGGAUTT against Accs, the z-score is 0.852.

As to GGCAUUUGUAAUUCCAGUUTT against Spata33, the z-score is 0.456.

Consider GGUGACACUCAAGGUGUCATT against Ldlrap1, for which the z-score was 2.23 (active).

Consider GGAAAUCCAGAAGCGUGUGTT against Gtpbp3, for which the z-score was -0.436.

Take GGCAAAGCACCUUUAUCUGTT against G430095P16Rik: the z-score is -0.664.

In the case of GGAGUCCCAGGACAUGAAATT against Pou5f1, the z-score was 0.333.

Turning to CCUUGAGCAAAUCACACAUTT against Stk32b, the z-score is 3.94 (active).

As to GGAGGAGUAUGAAGAGCUGTT against Poc5, the z-score was -0.0911.

For GGACAGAACCAUCUGAAGGTT against Aldh18a1, the z-score was 1.43.

As for GGUGAUCCUCAUAUUGGCCTT against Npy2r, the z-score is -0.521.

For the sequence GGACAUGGAUGACACUGAUTT against Tsr3, the z-score is -1.99.

As for GGCUCUGGAUGAAGAACUUTT against Gfpt2, the z-score was 4.13 (active).

Take GGGACAAAGAAAAUCUACUTT against Ehf: the z-score was 0.637.

In the case of GCUGUUGUUUGCUAGCAAATT against Lipa, the z-score was 0.973.

As to GCAGGAAGCCCAGUAAAGUTT against Figla, the z-score was 0.44.

Take CCCGUCAAUACCACUUACCTT against Sidt2: the z-score was 2.19 (active).

As for GGCAAAAUCGUGAAAAUUCTT against Vwf, the z-score was -0.144.

As for GCCGACUCAUGGUUUAGAATT against Tmem18, the z-score is -0.0972.

For CCUCCAGAUAAGAAUGUGCTT against Fnip1, the z-score was -1.34.

On to GUGCAGAUAUCUUUAGCAATT against Olfr159, for which the z-score is -0.958.

As to GGUCACUAUCUCUGAUUUCTT against Bpifb2, the z-score is -1.38.

On to CCGAGUGGUUAGCUACCAGTT against Ccl24, for which the z-score was 2.4 (active).

As to GGAGAUUGGAUCCCGAAACTT against Pxn, the z-score was -0.431.

In the case of GGCAGUACAACUGGUCUACTT against 0610040J01Rik, the z-score is 2.21 (active).

CGACAGAGUGAAAAUUAAGTT against Setd3: the z-score was -0.937.

With GGAGGAGAAGAAGAAGGCCTT against Unc119b, the z-score was 0.28.

Turning to GGUGUUCGUCAUAUGGAAUTT against Tex46, the z-score is 3.71 (active).

Take GCUAUAAGGCUUAAUAGGGTT against Dleu7: the z-score was 1.97.

For the sequence GCAAAAGUUCCAAAAAUCCTT against Cryba1, the z-score is 0.0525.

In the case of CGGUUUUGUCAAAGCCCUGTT against Junb, the z-score was 0.322.

Consider GGAAAGAAGAAGAGUCUAATT against Nucb2, for which the z-score is 0.994.

In the case of GGACUCUCAGAAGAAUGAUTT against Hmmr, the z-score was 2.98 (active).

On to CGGACUUGUUUUUUAGUCUTT against Tnrc18, for which the z-score is 0.164.

As for GGGACGUGCAAUUGUCUGATT against Mfsd6, the z-score is 0.0857.

With GAAAAGAAUUCCAGAAGAUTT against Sec61g, the z-score was 1.19.

Consider GGCAAAUCAAGCAGAAAAUTT against Ncor1, for which the z-score was 0.739.

For the sequence GCCCUAAAUCCUUUUAUUATT against Trpc7, the z-score is 2.78 (active).

On to CGUUUCAACAAGCUCGUGUTT against Rbmxl2, for which the z-score was 1.02.

With GGUAGAGACCGCAUAGAAATT against Aqp8, the z-score was 2.

GGAUUCACACAGAGGUAAATT against Zfp169: the z-score was -0.215.

As for “GGUGGAUAAAGCUUAAAUATT against V1rg10”, the z-score is -0.258.

On to AUGGGAGAAUCAGCAGAACTT against Set, for which the z-score is -2.77 (active).

Regarding GGACUAUGUGGCCCAGUGUTT against Nat8f5, the z-score is -1.11.

As to CCAAUGCAAUGUUAGCUUUTT against Tas1r3, the z-score is 0.898.

As to AUGCGUCCUUCACCAACGATT against Tmem158, the z-score is -3.28 (active).

For GCAGCUAAGCACUGGAAAATT against Coq4, the z-score is 0.318.

Turning to GGAAUCUGCUGAGGUUUAUTT against Cidea, the z-score was 4.08 (active).

As for GCUUUGGCUCAAAGCACGUTT against Mcm3, the z-score was 1.93.

For CGGCCUUCUCUACAAAUCATT against Rbfa, the z-score was 0.816.

As to GGUUGCACUUUUUCAUAGUTT against Bcl2l2, the z-score was 0.97.

For the sequence GGUCCUUAGGUGACCUCCUTT against Lrrc20, the z-score is -0.249.

For the sequence GCAGUUAUCCGUAUUUAAATT against Ctnnbl1, the z-score was 1.18.

As to GGCCCAUAAUUAAAUGUUUTT against Stac2, the z-score is 0.438.

As to GCAUUGUGCUUUUGACAACTT against Abca15, the z-score was -0.173.

For GGUCUUGCUGAUCAACAACTT against Adgrb2, the z-score was 2.53 (active).

On to GGAAGAUGAACAUCAAACATT against Dglucy, for which the z-score was 0.855.

For the sequence GGAGAAUCUUAGAGAUUAUTT against Pramel1, the z-score is 0.722.

For the sequence GCUGAAUACAGUUGGUGCUTT against Nelfa, the z-score was -0.259.
